Compound activity as filed in PubChem BioAssay.
This excerpt belongs to a sample that is enriched for hits.
BL2 CD40 inh – inhibitors of CD40-induced NF-kB signaling, primary screen, BL2 cells, luciferase reporter, single point | CD40L-induced, 4 h | inhibition, % at 10 µM | 83,000 compounds, 0.94% hits;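 active = mean inhibition of at least 50% with a set share of replicates also reaching that level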;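 also: 0% = neutral control wells and 100% = IKK inhibitor VII at 50 µM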
* marks the source's active call; other numbers are inactive results; [ ] = another dose, or the depositor's remark.

SMILES	BL2 CD40 inh
O=C(CCN1CCC(c2ccccc2)C1)c1ccc2c(c1)OCCO2 (stereo unspecified)	45*
COc1ccc(/C=N/Nc2ncccc2[N+](=O)[O-])c(OC)c1	68*
COc1ccccc1NC(=O)N(C)C[C@@H]1OCc2ccccc2-c2c(n(C)c3ccccc23)C(=O)N([C@@H](C)CO)C[C@@H]1C	-3
C/C=C/c1cccc(-c2nc(C(=O)NC3Cc4ccccc4C3)cc3c2[C@H](CCO)N(C(C)=O)C3)c1	13[25 µM]
COc1ccc(CC(=O)OCC(=O)NCc2ccco2)cc1	5
CC(C)C#Cc1ccc([C@@H]2[C@@H](CO)N3C(=O)CN(C(=O)NC4CCCC4)C[C@@H]23)cc1	-10[25 µM]
C[C@@H]1CCCCO[C@@H](CN(C)Cc2ccc(Cl)c(Cl)c2)[C@H](C)CN([C@@H](C)CO)C(=O)c2cc(NS(=O)(=O)c3cccs3)ccc2O1	39[25 µM]
CCC(=O)NC[C@@H]1[C@@H](c2ccccc2)[C@@H](CO)N1C(=O)C1CC1	1[25 µM]
COCC(=O)NC[C@H]1[C@@H](c2ccc(C3=CCCC3)cc2)[C@H](CO)N1C(=O)C1CC1	12[25 µM]
CC=Cc1ccc2n(c1=O)C[C@H]1[C@H](CO)[C@@H](C(=O)NC3CCC3)[C@@H]2N1C(=O)c1ccccn1 (mixture of isomers)	4[25 µM]
OCCOCCN1CCN(C2=Nc3ccccc3Sc3ccccc32)CC1	0
CC(C)NC(=O)Nc1cccc2c1O[C@H](CN(C)C)[C@@H](C)CN(C)C2=O	-2
CN1CCN(c2ccc(NC(=O)N3CCc4ccccc43)cc2)CC1	73*
Cc1cc(C)nc(NC(=O)CN2C(=O)c3ccccc3S2(=O)=O)n1	4
CC1CCN(C(C)C(=O)Nc2ccc(S(=O)(=O)N3CCCC3)cc2)CC1 (stereo unspecified)	3
CCN1CCN(C(=O)CN(C)S(=O)(=O)c2ccc(Cl)cc2)CC1	1
COc1ccc(/C=C2/CCC(CN3CCOCC3)C2=O)cc1 (stereo unspecified)	74*
O=C(C1CCOCC1)N1[C@H](CO)[C@@H](c2ccccc2)C12CN(CCC(F)(F)F)C2	-5[25 µM]
C[C@@H]1CN([C@H](C)CO)C(=O)CCCn2nncc2CO[C@@H]1CN(C)Cc1ccccc1C(=O)O	11[25 µM]
CCC(=O)N[C@H]1CC[C@H](CC(=O)NCc2ccccc2F)O[C@H]1CO	-6[25 µM]
N#C[C@@H]1[C@@H](c2ccccc2-c2ccc(F)cc2)[C@H](CO)N1C(=O)NC1CCCCC1	59*[25 µM]
COc1ccc(S(=O)(=O)Nc2cccc3c2O[C@H](CN(C)C(=O)Nc2cccc4ccccc24)[C@@H](C)CN([C@H](C)CO)C3=O)cc1	0[25 µM]
CO[C@@H](C(=O)N(C)C[C@H]1OCc2ccccc2-c2c(n(C)c3ccccc23)C(=O)N([C@H](C)CO)C[C@H]1C)c1ccccc1	-12[25 µM]
C[C@@H]1CN(C)C(=O)c2cccc(N(C)C)c2O[C@@H]1CN(C)C(=O)OC(C)(C)C	-89
c1cc2c(cc1C1CCCCC1)c1c3n2CCNC3CCC1 (stereo unspecified)	11[25 µM]
SMILES	BL2 CD40 inh
O=S(=O)(c1cccc(-c2cn3ccccc3n2)c1)N1CCCCC1	7
O=S(=O)(c1cccc2cnccc12)N1CCCNCC1	-6[25 µM]
COc1cccc(C#Cc2ccc([C@H]3[C@H](C#N)N(C(=O)C4CCCC4)[C@H]3CO)cc2)c1	-35
CC(=O)N(C)c1ccc(NS(=O)(=O)Cc2ccccc2)cc1	8
CC1(C)CC1C(=O)N/C(=C\CCCCSCC(N)C(=O)O)C(=O)O (stereo unspecified)	-2[25 µM]
Cc1ccc(S(=O)(=O)c2ccc([N+](=O)[O-])o2)cc1	109*
CCC(=O)N1[C@@H]2c3ccc(C4=CCCC4)c(=O)n3C[C@@H]2[C@@H](CO)[C@@H]1C(=O)NC1CCC1	2
COC(=O)c1cccc(NC(=O)/C=C/c2cccc([N+](=O)[O-])c2)c1	-30
CNC[C@H]1Oc2ccc(NC(=O)NC(C)C)cc2CC(=O)N(C)C[C@H]1C	0
N#C[C@@H]1[C@H](c2ccc(C#Cc3ccccc3F)cc2)[C@@H](CO)N1C(=O)c1cccnc1	78*[25 µM]
CCCCCCCCCCCCCCCC(=O)C1C(=O)OC(CO)C1=O (stereo unspecified)	-13[25 µM]
CN1CCN(Cc2nc3ccccc3c(=O)n2Cc2nc(-c3ccc4ccccc4c3)cs2)CC1	60*
O=C(Nc1nc2nc(-c3ccccc3)cc(-c3ccccc3)n2n1)c1ccco1	27
C[C@H]1CN([C@@H](C)CO)C(=O)c2c(c3ccccc3n2C)-c2ccccc2CO[C@H]1CN(C)C(=O)Nc1cccc(Cl)c1Cl	23[25 µM]
COc1cccc(S(=O)(=O)Nc2ccc3c(c2)C(=O)N(C)C[C@@H](OC)[C@H](C)CN(Cc2ccccc2F)[C@H](C)CO3)c1	16[25 µM]
Cc1ccc(S(=O)(=O)N(C)C[C@@H]2OCCCC[C@@H](C)Oc3ccc(NS(=O)(=O)c4ccc(Cl)cc4)cc3C(=O)N([C@@H](C)CO)C[C@@H]2C)cc1	4
O=C(Nc1ccccc1)N1CCCCN2[C@@H](CO)[C@@H](c3ccc(Br)cc3)[C@@H]2C1	-10[25 µM]
O=C(NCc1ccccn1)c1cc(-c2ccccc2)on1	-24
O=C(NCC1CC1)[C@H]1[C@H](CO)[C@H]2Cn3c(ccc(-c4ccccc4F)c3=O)[C@@H]1N2Cc1cncnc1	-4[25 µM]
O=C(Nc1ccccc1F)N1CCCCN2[C@H](C1)[C@@H](c1ccc(/C=C/c3ccccc3)cc1)[C@@H]2CO	-2[25 µM]
O=C(NCCc1ccccc1)c1cccc(N2CCCC2=O)c1	71*
CO[C@H]1CN(C)C(=O)c2cccc(C#N)c2OCC[C@@H]2CC[C@@H](OC)[C@H](CN(C)C(=O)[C@@H]1C)O2	-7[25 µM]
Cn1c(-c2ccccc2)c(C(=O)CCl)c2ccccc21	71*
CC(=O)N(C)C[C@@H]1Oc2c(NC(=O)NC(C)C)cccc2C(=O)N(C)C[C@@H]1C	-30
CCCNC(=O)N1[C@@H](CO)[C@@H](c2ccccc2)[C@@H]1CNC(=O)c1ccc(F)cc1	4
SMILES	BL2 CD40 inh
O=C(Cc1ccccn1)N1CC2(C1)[C@@H](c1ccccc1)[C@H](CO)N2C(=O)c1ccncc1	-7[25 µM]
Cn1cnc(S(=O)(=O)N2[C@@H]3CNC[C@H]2C3c2ccc(-c3cccnc3)cc2)c1 (stereo partly specified)	-3[25 µM]
O=C(NCCc1ccncc1)[C@@H]1[C@@H](CO)[C@@H]2Cn3c(ccc(-c4cccnc4)c3=O)[C@@H]2N1C(=O)C1CC1	-3[25 µM]
CCC(=O)N1[C@H](CO)[C@H](c2ccc(C3=CCCC3)cc2)[C@H]1CNC(=O)CN(C)C	3
COC(=O)CN1C(=S)N(c2ccc(F)cc2)C(=O)C1CC(=O)Nc1ccccc1 (stereo unspecified)	16
CC(=O)N(C[C@@H]1N[C@@H](CO)[C@H]1c1ccc(-c2ccccc2)cc1)C(C)C	3[25 µM]
CN(C)C(=O)C[C@@H]1CC[C@@H]2[C@H](COc3ccc(NC(=O)C4CCCC4)cc3C(=O)N2C)O1	9
Cc1noc(C)c1S(=O)(=O)N(C)C[C@H]1OCc2ccccc2-c2c(n(C)c3ccccc23)C(=O)N([C@H](C)CO)C[C@H]1C	51*[25 µM]
CN1c2ccc(-c3cccc(F)c3)cc2[C@H]2[C@H](CCN2C(=O)C2CCC2)[C@H]1CO	38[25 µM]
O=S(=O)(Nc1ccc(-c2nc3ccccc3o2)cc1)c1ccccc1	-35
COc1ccc(-c2ccc([C@@H]3[C@H](C#N)N(C(=O)c4cccc(F)c4)[C@H]3CO)cc2)cc1	20[25 µM]
Cc1ccccc1C(=O)N1CCC(C(=O)Nc2nc3ccc(F)cc3s2)CC1	56*
